# Data taken from PubChem BioAssay (EPA / NIEHS).
# Active and inactive are the calls of the source. How the source made its calls: active means hit-call score of the fitted dose curve at least 0.9, where 1 is the maximum; inactive means score below 0.9.
# Read-out: ABC Transporter (ABCB1), ABCB1 (gene 5243)
# Test: LTEA_HepaRG_ABCB1: Life Technologies and Expression Analysis (LTEA) Assay for ABC Transporter (ABCB1) using HepaRG (AID 2283460)
# Conditions: mRNA level, 48 h; actives raise or lower the signal
# Method in brief: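 ABCB1 transcript level measured by TaqMan qRT-PCR against three housekeeping genes after 48 h chemical exposure of differentiated HepaRG cells. Top concentration 100 uM, half-log steps, eight points, 0.5% DMSO vehicle; bidirectional fit relative to DMSO.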
SMILES,AC50,outcome
CC(c1ccc(O)cc1)(c1ccc(O)cc1)c1ccc(O)cc1,72.9 µM (active),
C=CC(N)=O,,inactive
Cc1cc2c3c(c1)C(c1ccccc1)=N[C@@H](NC(=O)c1ccncc1)C(=O)N3CC2,5.26 µM (active),
CN(C)CCO,,inactive
Nn1cnnc1,,inactive
Cc1cc(-c2ccc(N)c(C)c2)ccc1N,,inactive
O=C(NC(=O)c1c(F)cccc1F)Nc1cc(Cl)c(OC(F)(F)C(F)F)c(Cl)c1,,inactive
CN(C)c1nc(=O)n(C2CCCCC2)c(=O)n1C,,inactive
O=C(O)C(F)(F)C(F)(F)C(F)(F)C(F)(F)C(F)(F)C(F)(F)C(F)(F)C(F)(F)C(F)(F)F,85.1 µM (active),
c1cc2ccc3cccc4ccc(c1)c2c34,,inactive
C=CC(=O)NCNC(=O)C=C,,inactive
Clc1ccc(C(Cl)(Cl)Cl)cc1,,inactive
O=C(NC(=O)c1cc(F)c(F)cc1Cl)Nc1cc(F)ccc1N1CCC(C(=O)O)CC1,21 µM (active),
